Test results published in PubChem BioAssay (NCI).
This is part of a sample that, as a whole, favours compounds with a hit. Of some 79,000 tested, about 15% had one in any assay. Unmarked numbers belong to inactive results. The source made the active and inactive calls. No stated cut-off is given here; in the data, active means growth inhibition above about 70%; inactive means the rest.

Test: NCI Yeast Anticancer Drug Screen. Data for the mlh1 rad18 strain (AID 175)
Details: S. cerevisiae mlh1 rad18 strain growth inhibition; at 50.0 µM (retest, dose inferred, filed as 5.0); hits give high values
How it was run: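 Genetically defined yeast (DNA repair-deficient) exposed to compounds; growth inhibition determined relative to vehicle.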

Compound | growth inhibition
CCCCCCCCCCCCCCCC1=NCCN1C | 99% (active)
C=CCNC(=O)c1ccccc1C(=O)O | 13%
O=C(Nc1ccc(Cl)cc1Cl)OC(Cn1cncn1)c1ccc(Cl)cc1Cl (stereo not given) | 77% (active)
CC1=C(C)CC2C(=O)C(C(O)CC(C)C)=CC(=O)C2C1 (stereo not given) | 97% (active)
BrCc1ccccc1C[P+](c1ccccc1)(c1ccccc1)c1ccccc1 | 98% (active)
Cc1cn(C(C#N)=C(C#N)C#N)c2ccccc12 | 16%
O=C1OCCCOC(=O)c2cc(ccc2O)OCC#CC#CCOc2ccc(O)c1c2 | -4%
O=[N+]([O-])c1cc2ccc(O)cc2c2ccccc12 | 91% (active)
COc1cc2c(oc(=O)c3cc(C)cc(OC)c32)c2c(C3OC(C)C(O)C(C)(O)C3O)ccc(O)c12 (stereo not given) | 96% (active)
Oc1c(Cl)cc(Cl)c(Cc2c(Cl)cc(Cl)c(O)c2Cl)c1Cl | 96% (active)
N#CI1OC(C(F)(F)F)(C(F)(F)F)c2ccccc21 | 98% (active)
c1ccc2c(c1)[nH]c1c[n+]3c(c[n+]12)[nH]c1ccccc13 | 84% (active)
CC1Cc2cc(O)c(O)cc2-c2cc(O)c(O)cc2CC1C (stereo not given) | 93% (active)
COc1ccc(C2c3cc4c(cc3OC(C)(O)C2C)OCO4)cc1 (stereo not given) | 93% (active)
Cc1ccc(C2(O)CC(c3ccc([N+](=O)[O-])o3)=NN2C(=O)COc2ccc(Cl)cc2)cc1 (stereo not given) | 43%
CCO[Si](CC)(OCC)OCC | 3%
C/C=C(/CCC1NCCC2c3ccccc3NC12)[Si](C)(C)C (stereo not given) | 37%
O=C(CBr)N1c2ccccc2Sc2ccc3ccccc3c21 | 98% (active)
CC(C)(C)CC(C)(C)N[P+](NC(C)(C)CC(C)(C)C)(NC(C)(C)CC(C)(C)C)NC(C)(C)CC(C)(C)C | 98% (active)
COc1ccc(/C=C/c2ccnnc2)c(OC)c1OC | 2%

Compound | growth inhibition
O=Cc1cc(-c2ccccc2)n(-c2ccccc2)c1-c1ccccc1 | 16%
CC(=O)Oc1ccc(/C=C/c2ccncc2)cc1 | -69%
OC(c1ccccc1)(c1ccccc1)c1ccc[cH-]1.OC(c1ccccc1)(c1ccccc1)c1ccc[cH-]1.[Fe+2] | -3%
O=C1C=CC(=O)N1c1ccc(Cl)cc1Br | 45%
Cc1c(N)nc(C2CC(=O)N2CC(N)C(N)=O)nc1C(=O)NC(C(=O)NC(C)C(O)C(C)C(=O)NC(C(=O)NCCc1nc(-c2nc(C(=O)NCCNCC(C)O)cs2)cs1)C(C)O)C(OC1OC(CO)C(O)C(O)C1OC1OC(CO)C(O)C(OC(N)=O)C1O)c1cnc[nH]1 (stereo not given) | 98% (active)
CNC(=S)/N=c1/sc([N+](=O)[O-])c(C)n1C | -12%
O=c1c2ccccc2ncn1Cc1ccccc1[N+](=O)[O-] | 18%
Cc1nn(C(=O)c2ccncc2)c(C)c1N=Nc1ccccc1[N+](=O)[O-] | 94% (active)
CCC[CH2][Ge]([CH2]CCC)([CH2]CCC)[O]C(=O)C(OC(C)=O)c1ccccc1 (stereo not given) | 87% (active)
Nc1ccc2c(c1)[nH]c(=O)c1cc(Cl)c(Cl)cc12 | 85% (active)
CCCCCCCCCCCCSC1=C(N)C(=O)c2ccccc2C1=O | 5%
CCC(C)(C)c1ccc(OCCO)c([N+](=O)[O-])c1 | 90% (active)
C/C(=N/O)c1cccc(C(F)(F)F)c1 | -127%
CCCCCCN(S(=O)(=O)c1ccc([N+](=O)[O-])cc1)S(=O)(=O)c1ccc([N+](=O)[O-])cc1 | 48%
N#CC1=C(N)OC(c2ccccc2)=C(C#N)C1c1ccccc1[N+](=O)[O-] (stereo not given) | 7%
COC1CCCCC1C(=O)C(C#N)C1CCCCC1C1CCCCC1 (stereo not given) | 3%
COCCOC1=C(Cl)C(=O)c2c(O)ccc(O)c2C1=O | 98% (active)
NC(CSSCC(N)C(=O)Nc1ccc2ccccc2c1)C(=O)Nc1ccc2ccccc2c1 (stereo not given) | 99% (active)
CSc1c(S(C)=O)c2ccccc2n1C (stereo not given) | 20%
CCCCCCCCCCCCCCCCNCCCCCCCC(=O)O | 66%

Same assay, conditions: S. cerevisiae mlh1 rad18 strain growth inhibition; at 50.0 µM; hits give high values

Compound | growth inhibition
CCCCCCCCCCCCCCCC1=NCCN1C | 98.9% (active)
C=CCNC(=O)c1ccccc1C(=O)O | 46.7%
O=C(Nc1ccc(Cl)cc1Cl)OC(Cn1cncn1)c1ccc(Cl)cc1Cl (stereo not given) | 90.5% (active)
CC1=C(C)CC2C(=O)C(C(O)CC(C)C)=CC(=O)C2C1 (stereo not given) | 98.9% (active)
BrCc1ccccc1C[P+](c1ccccc1)(c1ccccc1)c1ccccc1 | 88.2% (active)
Cc1cn(C(C#N)=C(C#N)C#N)c2ccccc12 | -16.2%
O=C1OCCCOC(=O)c2cc(ccc2O)OCC#CC#CCOc2ccc(O)c1c2 | 29.7%
O=[N+]([O-])c1cc2ccc(O)cc2c2ccccc12 | 93.7% (active)
COc1cc2c(oc(=O)c3cc(C)cc(OC)c32)c2c(C3OC(C)C(O)C(C)(O)C3O)ccc(O)c12 (stereo not given) | 88.8% (active)
Oc1c(Cl)cc(Cl)c(Cc2c(Cl)cc(Cl)c(O)c2Cl)c1Cl | 46.6%
N#CI1OC(C(F)(F)F)(C(F)(F)F)c2ccccc21 | 92.3% (active)
c1ccc2c(c1)[nH]c1c[n+]3c(c[n+]12)[nH]c1ccccc13 | 80% (active)
CC1Cc2cc(O)c(O)cc2-c2cc(O)c(O)cc2CC1C (stereo not given) | 83.7% (active)
COc1ccc(C2c3cc4c(cc3OC(C)(O)C2C)OCO4)cc1 (stereo not given) | 98.5% (active)
Cc1ccc(C2(O)CC(c3ccc([N+](=O)[O-])o3)=NN2C(=O)COc2ccc(Cl)cc2)cc1 (stereo not given) | 34.3%
CCO[Si](CC)(OCC)OCC | 31.8%
C/C=C(/CCC1NCCC2c3ccccc3NC12)[Si](C)(C)C (stereo not given) | 44.5%
O=C(CBr)N1c2ccccc2Sc2ccc3ccccc3c21 | 88.2% (active)
CC(C)(C)CC(C)(C)N[P+](NC(C)(C)CC(C)(C)C)(NC(C)(C)CC(C)(C)C)NC(C)(C)CC(C)(C)C | 90.7% (active)
COc1ccc(/C=C/c2ccnnc2)c(OC)c1OC | 93.7% (active)

Compound | growth inhibition
O=Cc1cc(-c2ccccc2)n(-c2ccccc2)c1-c1ccccc1 | 47.3%
CC(=O)Oc1ccc(/C=C/c2ccncc2)cc1 | 48.2%
OC(c1ccccc1)(c1ccccc1)c1ccc[cH-]1.OC(c1ccccc1)(c1ccccc1)c1ccc[cH-]1.[Fe+2] | 35.4%
O=C1C=CC(=O)N1c1ccc(Cl)cc1Br | 92.5% (active)
Cc1c(N)nc(C2CC(=O)N2CC(N)C(N)=O)nc1C(=O)NC(C(=O)NC(C)C(O)C(C)C(=O)NC(C(=O)NCCc1nc(-c2nc(C(=O)NCCNCC(C)O)cs2)cs1)C(C)O)C(OC1OC(CO)C(O)C(O)C1OC1OC(CO)C(O)C(OC(N)=O)C1O)c1cnc[nH]1 (stereo not given) | 92.5% (active)
CNC(=S)/N=c1/sc([N+](=O)[O-])c(C)n1C | 54.8%
O=c1c2ccccc2ncn1Cc1ccccc1[N+](=O)[O-] | -6.15%
Cc1nn(C(=O)c2ccncc2)c(C)c1N=Nc1ccccc1[N+](=O)[O-] | 26.1%
CCC[CH2][Ge]([CH2]CCC)([CH2]CCC)[O]C(=O)C(OC(C)=O)c1ccccc1 (stereo not given) | 79.5% (active)
Nc1ccc2c(c1)[nH]c(=O)c1cc(Cl)c(Cl)cc12 | 92.9% (active)
CCCCCCCCCCCCSC1=C(N)C(=O)c2ccccc2C1=O | 53%
CCC(C)(C)c1ccc(OCCO)c([N+](=O)[O-])c1 | 56.9%
C/C(=N/O)c1cccc(C(F)(F)F)c1 | 19.2%
CCCCCCN(S(=O)(=O)c1ccc([N+](=O)[O-])cc1)S(=O)(=O)c1ccc([N+](=O)[O-])cc1 | 73.8% (active)
N#CC1=C(N)OC(c2ccccc2)=C(C#N)C1c1ccccc1[N+](=O)[O-] (stereo not given) | 23.3%
COC1CCCCC1C(=O)C(C#N)C1CCCCC1C1CCCCC1 (stereo not given) | 98.3% (active)
COCCOC1=C(Cl)C(=O)c2c(O)ccc(O)c2C1=O | 89.2% (active)
NC(CSSCC(N)C(=O)Nc1ccc2ccccc2c1)C(=O)Nc1ccc2ccccc2c1 (stereo not given) | 88% (active)
CSc1c(S(C)=O)c2ccccc2n1C (stereo not given) | -26.4%
CCCCCCCCCCCCCCCCNCCCCCCCC(=O)O | 74.5% (active)
